Tau FP inhib: inhibitors of human tau fibril formation; K18 P301L tau heparin fibrillization, Alexa594 FP, 6 h; 0.39% of 280,000 active; Potency, µM (titrated, usually from 57.7 µM), without a hit: at the highest dose activity, negative = inhibition, hits mostly inhibitors; AID 1468; also: nearly all actives have a fitted effect of over 55% in size
Target sequence (P10636 561-689 P618L limits assumed): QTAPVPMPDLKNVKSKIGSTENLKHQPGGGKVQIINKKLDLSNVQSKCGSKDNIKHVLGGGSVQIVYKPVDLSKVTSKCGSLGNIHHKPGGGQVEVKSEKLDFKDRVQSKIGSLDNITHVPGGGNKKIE
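Heparin (20 uM) drove fibril formation of recombinant tau K18 P301L, 15 uM unlabeled with 0.24 uM Alexa 594 label, for 6 hr at 37 C in 100 mM sodium acetate pH 7. Fluorescence polarization (555/632 nm) read 1 hr after 30 uM ThT.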
Tau fluor counter: counter-screen for tau fibril formation inhibitors; tau K18 P301L Alexa594 fluorescence, heparin fibrillization; Potency, µM (series often up to 57.7 µM), inactives show top-dose activity change, negative = decrease; 0.93% of 280,000 active; also: nearly all actives have a fitted effect of over 55% in size
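Human tau K18 P301L (15 uM unlabeled, 0.24 uM Alexa 594-labeled) in 100 mM sodium acetate pH 7 with 20 uM heparin, 6 hr at 37 C. ThT 30 uM added, 1 hr ambient; Alexa 594 FP and total fluorescence read at 555/632 nm.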
ALDH1A1 inh: blocks purified human ALDH1A1 activity | P00352 | Purified ALDH1A1, NADH fluorescence, propionaldehyde substrate | Potency, µM (titrated, usually from 75.3 µM), for the others: top-dose activity, negative = inhibition, most hits filed as inhibitors | 7.3% of 220,000 active; active = well fitted inhibition curve with a large enough effect, not every such curve was filed as active; inconclusive = small, poorly fitted or top-dose-only effect, or another doubt; inactive = no such curve, though single readings can be large or run the other way;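 also: plate controls were no enzyme wells and a reference inhibitor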
Target sequence (P00352 whole entry, looked up): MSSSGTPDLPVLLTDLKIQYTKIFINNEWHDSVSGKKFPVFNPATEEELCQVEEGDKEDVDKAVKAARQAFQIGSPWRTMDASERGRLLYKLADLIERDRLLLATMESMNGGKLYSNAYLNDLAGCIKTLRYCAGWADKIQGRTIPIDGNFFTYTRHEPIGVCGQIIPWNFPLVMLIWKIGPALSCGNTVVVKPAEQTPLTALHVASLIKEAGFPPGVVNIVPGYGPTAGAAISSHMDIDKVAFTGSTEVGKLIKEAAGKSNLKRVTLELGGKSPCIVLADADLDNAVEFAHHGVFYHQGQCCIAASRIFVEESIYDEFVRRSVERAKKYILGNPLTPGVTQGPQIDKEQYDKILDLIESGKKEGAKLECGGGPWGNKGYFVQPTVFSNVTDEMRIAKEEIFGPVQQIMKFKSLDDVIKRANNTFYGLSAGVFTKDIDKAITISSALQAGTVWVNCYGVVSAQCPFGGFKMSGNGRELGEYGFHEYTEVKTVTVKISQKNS
Tau ThT inhib: blocks human tau fibril formation measured by thioflavin T; P10636; recombinant tau K18 P301L (four-repeat tau fragment), heparin-induced fibrillization, ThT fluorescence; Potency, µM (highest dose often 57.4 µM), without a hit: at the top dose activity, negative = inhibition, most hits filed as inhibitors; 2.1% of 270,000 active; also: nearly all actives have a fitted effect of over 55% in size
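Tau K18 P301L fragment (15 uM unlabeled plus 0.24 uM Alexa 594-labeled) in 100 mM sodium acetate pH 7 with compound, fibrillization induced by 20 uM heparin for 6 hr at 37 C. Thioflavin T (30 uM) added, fluorescence read after 1 hr (ex 450, em 510 nm).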
HPGD inh: inhibitors of human 15-hydroxyprostaglandin dehydrogenase (HPGD); purified HPGD, NADH fluorescence kinetic, PGE2 substrate; Potency, µM, for the others: at the top dose activity change, negative = inhibition, actives largely listed as inhibitors; 4.3% of 150,000 active; active = well fitted inhibition curve with a large enough effect, not every such curve was filed as active; inconclusive = small, poorly fitted or top-dose-only effect, or another doubt; inactive = no such curve, though single readings can be large or run the other way
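NADH formation kinetics: reaction with 30 uM PGE2 and 1 mM NAD+ (final), 20 nM enzyme, Tris-HCl pH 8 with Tween 20, after 15 min compound preincubation at room temperature. Fluorescence change, last versus first of five reads.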
NPSR antag: neuropeptide S receptor (human) antagonism, cAMP | CHO-NPSR cells, cAMP TR-FRET, antagonist mode | Potency, µM (series often up to 38.3 µM), for the others: top-dose activity change, negative = inhibition, most hits filed as inhibitors | Q6W5P4 | 1% of 220,000 active; also: nearly all actives have a fitted effect of over 50% in size
Numbers without * were called inactive; ? = inconclusive; nt = not tested or not shown; [ ] = dose if it differs, or a comment. Only some compounds are listed: those with a hit (about 9.5% of all), similar ones and a draw of the others. Unless noted, calls follow the shape of the dose curve; as a rule, active = well fitted curve in the direction sought with a large enough effect; inconclusive = small, poorly fitted or top-dose-only effect, or another doubt; inactive = no such curve, though single readings can be large; an effect the other way counts as inactive or inconclusive. Unless noted, % is scaled to controls: 0 for no effect and ±100 for the full control effect; potency is read from the fitted curve at half-maximal effect.

SMILES	Tau FP inhib	Tau fluor counter	ALDH1A1 inh	Tau ThT inhib	HPGD inh	NPSR antag
O=C(NCCC1=CCCCC1)C1CCN(S(=O)(=O)c2ccccc2)CC1	-6%	-4%	?	2%	nt	3%
CC(=O)N1c2ccccc2C(=O)C1N1CCN(c2cccc(C(F)(F)F)c2)CC1 (stereo unspecified)	-2%	-29%	nt	-11%	nt	nt
COc1cc(NC(=S)Nc2cccc(C)n2)cc(OC)c1OC	0%	-2%	5%	-4%	nt	-11%
CCc1ccccc1NC(=O)c1cnc(N2CCCCC2)c2ccccc12	1%	-6%	nt	-12%	nt	nt
COC(=O)c1c(C)sc(-c2c(-c3ccc4c(c3)OCCO4)[nH]c3c2c(=O)n(C)c(=O)n3C)c1O	?	?	nt	0%	nt	nt
O=C(/C=C/c1cccs1)Nc1scc(-c2ccccc2)c1C(=O)O	5%	-7%	22µM*	?	nt	-5%
Cc1cc(C(=O)COc2ccc(C#N)cc2)c(C)n1-c1ccc2c(c1)OCO2	-3%	-5%	5%	-11%	-4%	-24%
S=C(NCc1cccs1)Nc1cccc(Cl)c1	-4%	-25%	5%	-3%	13µM*	7%[46.1 µM]
Cc1ccc(CNC(=O)CN2CCCC(C)C2)cc1 (stereo unspecified)	8%	-20%	-1%	-17%	14µM*	-8%[46.1 µM]
CN(C)/C=N/C(=S)Nc1ccc(Br)cc1F	-10%	-3%	22µM*	-10%	-30%	-6%[46.1 µM]
CCCCC(=O)NNC(=S)NC(=O)c1ccc([N+](=O)[O-])cc1	6%	2%	5.6µM*	?	nt	19%
N#C/C=C1/NC(=O)c2ccccc2S1	4%	-12%	3%	?	2.2µM*	-18%[46.1 µM]
CCc1ccc(NCc2cc3cc4c(cc3n(CC(=O)Nc3ccc(Cl)cc3)c2=O)OCO4)cc1	?	?	nt	6%	nt	nt
COc1ccc(C(=O)C(CCC(CNC(C)(C)C)C(=O)c2ccc(OC)cc2)CNC(C)(C)C)cc1 (stereo unspecified)	-4%	-6%	8.9µM*	-9%	-4%	23%
CC(C(=O)c1ccc(-c2ccccc2)cc1)[n+]1cccc(NC(=O)c2ccccc2)c1 (stereo unspecified)	-6%	-10%	nt	?	nt	-15%
Oc1ccc(N2CCN(c3ncnc4sc(-c5ccccc5)cc34)CC2)cc1	?	?	25µM*	?	nt	-33%
CC(=O)c1cccc(NC(=S)Nc2ccn(Cc3cccc4ccccc34)n2)c1	?	-27%	0.79µM*	-5%	nt	-39%
COc1ccccc1-n1c(N)c(C(N)=O)sc1=S	-5%	3%	28µM*	5%	28µM*	17%[46.1 µM]
COc1cccc(NS(=O)(=O)c2ccc3[nH]cc(C(=O)NC4CCCCC4)c(=O)c3c2)c1	7.1µM*	3.5µM*[quencher]	nt	?	nt	nt
CS(=O)(=O)c1cccc(-c2nnc(NC(=O)c3ccc4c(c3)OCCO4)o2)c1	1%	1%	nt	-9%	nt	nt
CN(C(=O)CSc1nc2cc(Cl)ccc2c(=O)n1Cc1ccco1)C1CCS(=O)(=O)C1 (stereo unspecified)	-1%	-7%	?	-1%	nt	-21%
CCCCN(CC)CCCNC(=O)CN1C(=O)CSc2ccc(S(=O)(=O)N3CCOCC3)cc21	2%	-7%	8%	-11%	nt	0%
O=C1c2cccc3cc(Br)cc(c23)C(=O)N1Nc1ccc(Br)cc1	?	4%	12%	?	-3%	2%
COc1ccc(C(=O)CCN2CCN(c3ccccc3OC)CC2)cc1	8%	2%	0.14µM*	?	nt	0%
CC(C)C(OC(=O)c1ccco1)C(=O)NCc1ccccc1 (stereo unspecified)	-2%	4%	0%	1%	13µM*	-6%[46.1 µM]
SMILES	Tau FP inhib	Tau fluor counter	ALDH1A1 inh	Tau ThT inhib	HPGD inh	NPSR antag
C[C@@H](C1[C@@H](O)CC2C3C=CC4C[C@@H](O)CC[C@]4(C)[C@H]3CC[C@@]21C)[C@@H]1CCCCN1 (stereo partly specified)	1%	-4%	4%	-8%	-8%	nt
CCN(CC)CCNC(=O)c1ccc(N2CCCCC2)c(NS(=O)(=O)c2ccc(C)cc2)c1	-2%	-17%	20µM*	-5%	-8%	-12%[46.1 µM]
C=CCSc1nn2c(=O)c3ccccc3nc2s1	1%	-3%	4%	-16%	-7%	-3%[46.1 µM]
CCCc1ccc(/C=C2\C(=O)c3ccccc3C(O)=C2C(=O)OCC)cc1	?	?	?	32µM*	4.5µM*	?
CCCCNc1nc2c(S(=O)(=O)c3ccc(Br)cc3)nnn2c2ccsc12	-18%	-14%	nt	11%	nt	nt
CCOC(=O)O[C@]1(C(=O)COC(=O)CC)CC[C@@H]2[C@@H]3CCC4=CC(=O)C=C[C@@]4(C)[C@H]3[C@H](O)C[C@]21C	nt	nt	4%[20.9 µM]	nt	-6%	nt
CC1=CC(=O)c2c(O)ccc(O)c2C1=O	?	?	32µM*	?	nt	?
CCOc1ccc(-c2nn(-c3ccccc3)cc2/C=C2\SC(=S)N(Cc3ccco3)C2=O)cc1	-10%	-13%	-6%	-10%	-7%	-7%[46.1 µM]
Cn1cnc2c(=O)oc3ccc(S(=O)(=O)N4CCN(c5ccccc5F)CC4)cc3c21	-8%	9%	nt	17%	nt	nt
O=C(NC1CCC(O)CC1)c1ccc(-c2ccc([N+](=O)[O-])cc2)o1 (stereo unspecified)	9%	-19%	nt	?	nt	0%
CCC(Oc1ccccc1)C(=O)Nc1ccccn1 (stereo unspecified)	-4%	-11%	2.8µM*	-8%	-13%	-10%[46.1 µM]
Cc1cccc(NC(=S)NNc2ncc(C(F)(F)F)cc2Cl)c1	2%	-13%	28µM*	-21%	-18%	11%
CCOC(=O)c1ccc(NC(=S)NCCCN2CCOCC2)cc1	-2%	-4%	-1%	4%	nt	2%
COc1cc(C)ccc1OCCOc1cc(C)ccc1Cl	5%	-13%	?	?	2.2µM*	10µM*
Cc1ccc2nc(SCC(=O)N3CCN(C(=O)c4ccco4)CC3)[nH]c2c1	2%	-2%	?	5%	-3%	15%
COc1ccc(C(=O)Nc2ccc(S(=O)(=O)Nc3nccc(C)n3)cc2)cc1OC	-6%	-4%	-8%	8%	-26%	-9%[46.1 µM]
O=C(NNC(=S)Nc1ccccc1Cl)c1ccncc1	6%	-5%	nt	nt	nt	4%
Nc1cccc(-c2nc3ccc(N)cc3s2)c1	8%	?	?	?	?	-2%[46.1 µM]
